What all share (experiment): qHTS profiling for inhibitors of Plasmodium falciparum proliferation (AID 504749); also: nearly all actives have a fitted effect of over 60% in size
Conditions in all cases: P. falciparum in erythrocytes, SYBR Green DNA, 72 h; series mostly up to 28.7 µM

The test system of one assay is C2A. The method in brief: (§1)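 In a 72 h erythrocytic culture (37 C, humidified, 5% CO2) at 2.5% hematocrit and 0.3% starting parasitemia, compounds were tested; SYBR Green I in detergent lysis buffer stained parasite DNA overnight.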
A further assay relates to CP192. The method, boiled down: as §1
A further assay has as its system CP211. The method in brief:
as §1

The next assay concerns CP215. The method, boiled down:
as §1

In another assay the test system is CP250. The method, boiled down:
as §1

The test system of a further assay is CP262. The method, boiled down: as §1
A further assay has as its system CP265. The method in brief:
as §1

Another assay relates to CP191. The method in brief:
as §1

A further assay relates to CP201. The method in brief:
as §1

For another assay, the system named is CP237. The method, boiled down:
as §1

The test system of a further assay is CP260. The method in brief:
as §1

The test system of another assay is CP185. The method in brief: as §1
The test system of the next assay is CP194. The method, boiled down:
as §1

A further assay has as its system CP203. The method in brief: as §1
The next assay has as its system CP247. The method in brief:
as §1

For another assay, the system named is CP217. The method, boiled down:
as §1

The next assay has as its system CP238. The method, boiled down: as §1
The subject of another assay is CP252. The method, boiled down:
as §1

The next assay has as its system ATS95. The method in brief:
as §1

A further assay concerns CP256. The method, boiled down:
as §1

Inconclusive results are not listed. Activity calls are given as the source filed them. Calls follow the shape of the dose curve; as a rule, active = well fitted inhibition curve with a large enough effect; inconclusive = small, poorly fitted or top-dose-only effect; inactive = flat fitted curve, though single readings scatter.
Potency is read from the fitted curve at half-maximal effect.

In the case of `CN(C)CCOC(c1ccc(Cl)cc1)c1ccccn1` (configuration not stated), the Potency result in the assay with C2A, with CP192, in the assay with CP211, in the assay on CP215, in the assay on CP250 and with CP262 was “inactive” in each case. In addition, the Potency with CP265 is 7.08 µM (active).
Regarding `CC(C)(C)NC[C@H](O)COc1nsnc1N1CCOCC1`, the Potency in the assay with CP191 is 7.08 µM (active); in the assay with CP237 it was 5.01 µM (active); in the assay with CP260 it was 7.94 µM (active); in the assay on CP265, 6.31 µM (active). Also, the Potency entry with CP201 and with CP262 was “inactive” each time.
With `O=S(c1cc(Cl)cc(Cl)c1O)c1cc(Cl)cc(Cl)c1O`, the Potency is 17.8 µM (active) with CP191, 7.08 µM (active) in the assay on CP237 and 28.2 µM (active) in the assay on CP250.
As for `CN(C)CCN1C(=O)c2ccccc2N(C)c2ccccc21`, the Potency result with C2A, in the assay with CP215, in the assay on CP250 and with CP262 was “inactive” in each case. In addition, the values for the Potency in the assay with CP237 and in the assay with CP265 were 3.98 µM (active) and 12.6 µM (active), respectively.
`O=C(CCN1CCN2CCCC2C1)N1c2ccccc2Sc2ccc(Cl)cc21` (configuration not stated): the Potency entry in the assay on CP185, with CP192, in the assay with CP194, in the assay on CP201, with CP203 and with CP211 was “inactive” in each case. Besides, the Potency result in the assay on CP250, in the assay on CP262 and with CP265 was “inactive” each time.
Take `CC(=O)O[C@H]1C[C@@H]2CC[C@@H]3[C@H](CC[C@@]4(C)[C@H]3C[C@H]([N+]3(C)CCCCC3)[C@@H]4OC(C)=O)[C@@]2(C)C[C@@H]1N1CCCCC1`: the Potency result in the assay on CP194 and in the assay with CP247 was “inactive” throughout.
Take `NCc1ccccc1Sc1ccccc1CO`: the Potency result with C2A, in the assay on CP185, in the assay with CP191, in the assay with CP192, in the assay with CP201 and with CP211 was “inactive” in each case. Moreover, the Potency entry with CP215, in the assay with CP217, in the assay with CP238, in the assay on CP247, with CP250 and in the assay with CP252 was “inactive” in each case. Also, the Potency result in the assay on CP260 and with CP265 was “inactive” in each case. Also, the Potency with CP237 was 8.91 µM (active).
Turning to `CC(C)[N+](C)(C)CC(O)COc1cccc2ccccc12` (configuration not stated), the Potency entry in the assay on ATS95, in the assay with CP201, with CP203, with CP217, with CP238 and in the assay on CP247 was “inactive” each time. Besides, the Potency result with CP252, in the assay on CP262 and in the assay with CP265 was “inactive” each time.
`CN1CCN(C2=Nc3cc(F)ccc3Cc3ccccc32)CC1`: the Potency entry in the assay on C2A, in the assay on CP185, in the assay on CP191, with CP192, in the assay on CP201 and in the assay on CP203 was “inactive” in each case. The Potency result with CP211, in the assay with CP215, in the assay on CP217, in the assay on CP238, with CP250 and with CP252 was “inactive” throughout. Moreover, the Potency result in the assay with CP260 and in the assay with CP262 was “inactive” in each case. Further, the Potency with CP237 is 7.08 µM (active).
Turning to `CN1CCC[C@@H]1CCO[C@](C)(c1ccccc1)c1ccc(Cl)cc1`, the Potency result in the assay with C2A, in the assay on CP185, in the assay on CP192, in the assay on CP201, in the assay with CP211 and in the assay with CP215 was “inactive” in each case. Also, the Potency result with CP238, in the assay on CP256, in the assay with CP260, in the assay with CP262 and in the assay on CP265 was “inactive” throughout.
As to `COC(=O)C(c1ccccc1Cl)N1CCc2sccc2C1` (configuration not stated), the Potency entry with C2A and in the assay on CP247 was “inactive” throughout.
Take `CCN(CC)CCOc1ccc2c(c1)C(=O)c1cc(OCCN(CC)CC)ccc1-2`: the Potency in the assay with C2A is 10 µM (active); in the assay with CP185, 12.6 µM (active); with CP237, 12.6 µM (active); in the assay with CP256, 11.2 µM (active). Moreover, the Potency result with CP262 was “inactive”.
On to `Cc1ccc(-c2ncc(Cl)cc2-c2ccc(S(C)(=O)=O)cc2)cn1`, for which the Potency entry with CP192, in the assay with CP194, with CP201, with CP211, in the assay with CP260 and with CP262 was “inactive” in each case.
For `CCCCCN=C(N)N/N=C/c1c[nH]c2ccc(OC)cc12`, the Potency with CP191 is 7.94 µM (active); in the assay with CP237 it was 5.01 µM (active); in the assay with CP260, 5.01 µM (active); in the assay with CP265, 4.47 µM (active). In addition, the Potency entry with CP192 and with CP262 was “inactive” throughout.
On to `CC(C)NCC(O)c1ccc2ccccc2c1` (configuration not stated), for which the Potency is 8.91 µM (active) in the assay with ATS95; 8.91 µM (active) in the assay with CP185; 11.2 µM (active) in the assay with CP191; 10.7 µM (active) in the assay on CP194; 12 µM (active) in the assay on CP203; 10.7 µM (active) in the assay on CP215. The Potency in the assay with CP217 was 8.91 µM (active); with CP237 it was 4.47 µM (active); in the assay on CP238, 10 µM (active); with CP247, 7.94 µM (active); in the assay with CP252 it was 11.2 µM (active); in the assay with CP260, 6.31 µM (active). The Potency in the assay on CP265 is 10 µM (active). In addition, the Potency entry in the assay on CP201 was “inactive”.
Turning to `OC(C#CCN1CCCC1)(c1ccccc1)c1ccccc1`, the Potency result in the assay with C2A, in the assay with CP191 and in the assay with CP201 was “inactive” throughout. For the same compound, the Potency in the assay with CP203 is 15.1 µM (active); with CP237, 5.01 µM (active); in the assay on CP260, 8.91 µM (active).
For the compound `Cc1cc2c(OCC(CNC(C)(C)C)OC(=O)c3ccccc3)cccc2[nH]1` (configuration not stated), the Potency result in the assay with CP185, in the assay with CP192, in the assay on CP194, with CP201, in the assay with CP211 and in the assay on CP217 was “inactive” throughout. The Potency result in the assay with CP238, in the assay on CP250, in the assay with CP252, in the assay on CP256, in the assay with CP262 and in the assay on CP265 was “inactive” each time. For the same compound, the Potency in the assay on CP237 and with CP260 was 11.2 µM (active) throughout.
Take `CN(Cc1ccc(C(C)(C)C)cc1)Cc1cccc2ccccc12`: the Potency entry in the assay on C2A, with CP185, in the assay on CP192, with CP194, in the assay with CP201 and in the assay with CP203 was “inactive” in each case. Besides, the Potency result with CP211, in the assay with CP215, in the assay with CP217, in the assay with CP237, in the assay on CP238 and in the assay on CP247 was “inactive” throughout. Further, the Potency result in the assay with CP250, with CP252, with CP256, in the assay with CP260, with CP262 and in the assay with CP265 was “inactive” throughout.
`CN1CCC(OC(c2ccccc2)c2ccccc2)CC1`: the Potency result in the assay with C2A, with CP191, in the assay on CP192, with CP201 and in the assay with CP250 was “inactive” each time. The results for the Potency in the assay on CP260 and with CP265 were 3.98 µM (active) and 3.55 µM (active), respectively.
In the case of `CC(=O)OCC(=O)[C@H]1CC[C@H]2[C@@H]3CCC4=CC(=O)CC[C@]4(C)[C@H]3CC[C@]12C`, the Potency entry in the assay on C2A, in the assay with CP185, with CP191, in the assay on CP192, in the assay with CP194 and in the assay with CP201 was “inactive” throughout. For the same compound, the Potency result in the assay on CP203, in the assay with CP211, in the assay on CP217, in the assay on CP238, in the assay on CP247 and in the assay with CP250 was “inactive” in each case. Besides, the Potency entry with CP252, in the assay on CP256, in the assay with CP260, with CP262 and in the assay with CP265 was “inactive” throughout.
For the compound `O=C(CN1CCN(Cc2ccc3c(c2)OCO3)CC1)N1c2ccccc2Sc2ccccc21`, the Potency is 11.2 µM (active) with C2A, 11.2 µM (active) in the assay with CP217, 8.91 µM (active) in the assay on CP260 and 7.94 µM (active) in the assay with CP265. In addition, the Potency result in the assay with CP192 and in the assay with CP201 was “inactive” each time.
Consider `CCCCCCCCCCCCOCCOCCOCCOCCOCCOCCOCCOCCOCCO`, for which the Potency result in the assay with CP192, with CP194, with CP201, with CP203, in the assay with CP211 and with CP215 was “inactive” throughout. Also, the Potency result in the assay with CP237 and with CP262 was “inactive” in each case.
As for `Cc1ccc2c(Br)cc(Br)c(O)c2n1`, the Potency in the assay with CP185 was 10 µM (active); in the assay on CP194, 13.5 µM (active); in the assay on CP211, 15.1 µM (active); in the assay on CP215, 9.53 µM (active); in the assay with CP217 it was 10 µM (active); in the assay on CP247, 11.2 µM (active). The Potency result with CP262 was “inactive”.
As to `CN(CCCN1c2ccccc2CCc2ccccc21)CC(=O)c1ccc(Cl)cc1`, the Potency with ATS95 is 10 µM (active); in the assay with CP217, 11.2 µM (active); in the assay with CP237 it was 12.6 µM (active); in the assay with CP260, 10 µM (active); in the assay on CP265, 11.2 µM (active). Moreover, the Potency result in the assay with C2A, with CP192, in the assay on CP201 and in the assay with CP262 was “inactive” throughout.
With `Oc1c(Cl)cc(Cl)c(Cl)c1Cc1c(O)c(Cl)cc(Cl)c1Cl`, the Potency in the assay on CP191 is 8.91 µM (active); in the assay with CP194, 10.7 µM (active); with CP201 it was 10.7 µM (active); with CP203, 7.57 µM (active); in the assay with CP211, 12 µM (active); in the assay on CP215, 7.57 µM (active). The Potency is 8.91 µM (active) in the assay on CP217; 11.2 µM (active) in the assay on CP237; 10 µM (active) in the assay on CP238; 8.91 µM (active) in the assay on CP247; 8.91 µM (active) in the assay on CP252. Moreover, in the assay with CP256, the Potency entry is “inactive”.
`CN(C)C(=O)Nc1ccc(Cl)c(Cl)c1`: the Potency result in the assay with ATS95, in the assay with CP185, with CP192, in the assay on CP250, in the assay on CP262 and with CP265 was “inactive” each time. In addition, in the assay on CP247, the Potency was 4.47 µM (active).

Source of the values: PubChem BioAssay (NCATS).
